Test results: PubChem BioAssay AID1159580 (chemical genetic matrix, 2015)
Several values for one entry are separate records, joined by “and”; a condition that tells them apart may be missing. Identical values can stand only once. The campaign covered roughly 5,500 compounds. About 2,000 (36%) were called active. Not shown: some 18% with an inconclusive outcome. Cut-off read from the data, not from the text of the source: active = normalized growth mostly below about 0.91 (no sharp cut-off); inconclusive = no clear call, values can overlap the other calls; inactive = mostly above about 0.92. The list shows a part of the results.

Experiment: chemical genetic growth profiling, strain panel (AID 1159580);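 note: tested at 20 µM; growth read once vehicle control cultures reached saturation at 30 °C; 1 = growth at the plate median or of vehicle wells; lower values mean less growth of the strain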
Settings: S. cerevisiae deletion strains, growth OD

Measured: normalized growth

COC1=CC(C)[C@@H]2C[C@H]3OC(=O)C[C@H]4C(C)=C(OC)C(=O)C([C@@]34C)[C@@]2(C)C1=O (some centres undefined)
inactive: locus YAL021C, strain ccr4, stronger effect = lower value 0.997 | locus YAL026C, strain drs2, stronger effect = lower value 0.979 | locus YAL030W, strain snc1, stronger effect = lower value 0.988 | locus YBL061C, strain skt5, stronger effect = lower value 0.987 | locus YBR009C, strain hhf1, stronger effect = lower value 0.962 | locus YBR021W, strain FUR4, stronger effect = lower value 0.994 | locus YBR023C, strain chs3, stronger effect = lower value 0.978 | locus YBR171W, strain sec66, stronger effect = lower value 0.977 | locus YBR229C, strain ROT2, stronger effect = lower value 1.01 | locus YBR231C, strain swc5, stronger effect = lower value 0.988 | locus YBR279W, strain paf1, stronger effect = lower value 0.985 | locus YCL011C, strain gbp2, stronger effect = lower value 0.977 | locus YCL016C, strain dcc1, stronger effect = lower value 0.981 | locus YCL029C, strain bik1, stronger effect = lower value 1.02 | locus YCL061C, strain MRC1, stronger effect = lower value 0.99 | locus YCL069W, strain vba3, stronger effect = lower value 0.981 | locus YCR088W, strain abp1, stronger effect = lower value 0.978 | locus YDL005C, strain med2, stronger effect = lower value 0.975 | locus YDL035C, strain GPR1, stronger effect = lower value 1.01 | locus YDL040C, strain nat1, stronger effect = lower value 0.981 | locus YDL074C, strain BRE1, stronger effect = lower value 1.03 | locus YDL101C, strain DUN1, stronger effect = lower value 1.01 | locus YDL185W, strain tfp1, stronger effect = lower value 1.02 | locus YDL192W, strain arf1, stronger effect = lower value 1.02 | locus YDR001C, strain nth1, stronger effect = lower value 0.976 | locus YDR069C, strain doa4, stronger effect = lower value 0.984 | locus YDR101C, strain arx1, stronger effect = lower value 1.02 | locus YDR137W, strain rgp1, stronger effect = lower value 1 | locus YDR159W, strain sac3, stronger effect = lower value 0.988 | locus YDR162C, strain NBP2, stronger effect = lower value 1.03 | locus YDR195W, strain ref2 0.966 | locus YDR297W, strain sur2, stronger effect = lower value 0.978 | locus YDR318W, strain mcm21, stronger effect = lower value 1 | locus YDR334W, strain swr1, stronger effect = lower value 0.971 | locus YDR335W, strain msn5, stronger effect = lower value 0.986 | locus YDR388W, stronger effect = lower value 1 | locus YDR392W, strain spt3, stronger effect = lower value 0.88 | locus YDR502C, strain sam2, stronger effect = lower value 1.01 | locus YEL003W, strain gim4, stronger effect = lower value 0.975 | locus YEL037C, strain rad23, stronger effect = lower value 0.972 | locus YEL061C, strain CIN8 (second series), stronger effect = lower value 0.965 | locus YEL061C, strain CIN8, stronger effect = lower value 1.01 | locus YER015W, strain faa2, stronger effect = lower value 0.983 | locus YER016W, strain bim1, stronger effect = lower value 0.973 | locus YER110C, stronger effect = lower value 1.01 | locus YER111C, strain swi4, stronger effect = lower value 0.972 | locus YER155C, strain BEM2 (second series), stronger effect = lower value 0.978 | locus YER155C, strain BEM2, stronger effect = lower value 1 | locus YER167W, strain BCK2, stronger effect = lower value 1.01 | locus YFR010W, strain ubp6, stronger effect = lower value 0.98 | locus YGL078C, strain dbp3, stronger effect = lower value 1.02 | locus YGL086W, strain mad1, stronger effect = lower value 1.02 | locus YGL167C, strain pmr1, stronger effect = lower value 0.968 | locus YGL173C, strain kem1, stronger effect = lower value 0.973 | locus YGL227W, strain vid30, stronger effect = lower value 0.968 | locus YGL240W, strain doc1, stronger effect = lower value 0.972 | locus YGL248W, strain PDE1, stronger effect = lower value 1.03 | locus YGL253W, strain hxk2, stronger effect = lower value 0.983 | locus YGR078C, strain PAC10, stronger effect = lower value 1.04 | locus YGR135W, strain pre9, stronger effect = lower value 1.02 | locus YGR229C, strain SMI1, stronger effect = lower value 1.03 | locus YGR252W, strain gcn5, stronger effect = lower value 1.04 | locus YHR013C, strain ard1, stronger effect = lower value 0.926 | locus YHR027C, strain rpn1, stronger effect = lower value 0.989 | locus YHR030C, strain SLT2, stronger effect = lower value 1.01 and 1.04 | locus YHR079C, strain IRE1 (second series), stronger effect = lower value 1.01 | locus YHR079C, strain IRE1, stronger effect = lower value 1.01 | locus YHR094C, strain hxt1, stronger effect = lower value 1.03 | locus YHR129C, strain ARP1, stronger effect = lower value 1.01 | locus YHR142W, strain chs7, stronger effect = lower value 0.981 | locus YHR200W, strain rpn10, stronger effect = lower value 1.01 | locus YIL066C, strain RNR3, stronger effect = lower value 1.02 | locus YIL073C, strain SPO22, stronger effect = lower value 1.06 | locus YIL125W, strain kgd1, stronger effect = lower value 1.01 | locus YIR030C, strain dcg1, stronger effect = lower value 1.02 | locus YJL092W, strain hpr5, stronger effect = lower value 0.975 | locus YJL095W, strain BCK1 (second series), stronger effect = lower value 0.98 | locus YJL095W, strain BCK1, stronger effect = lower value 1.05 and 1.02 | locus YJL115W, strain asf1, stronger effect = lower value 0.978 | locus YJL129C, strain trk1, stronger effect = lower value 0.971 | locus YJL134W, strain LCB3, stronger effect = lower value 1.01 | locus YJL154C, strain vps35, stronger effect = lower value 0.975 | locus YJL164C, strain tpk1, stronger effect = lower value 0.989 | locus YJL166W, strain qcr8, stronger effect = lower value 0.987 | locus YJL168C, strain set2, stronger effect = lower value 1.01 | locus YJL187C, strain SWE1 (second series), stronger effect = lower value 1.03 | locus YJL187C, strain SWE1, stronger effect = lower value 0.993 | locus YJR043C, strain POL32, stronger effect = lower value 1 | locus YJR066W, strain TOR1, stronger effect = lower value 0.993
